Test results reported in PubChem BioAssay (NCATS).
Records with an inconclusive call do not appear. The source made the active and inactive calls. Calls come from the whole dose curve; as a rule, active = well fitted curve in the direction sought with a large enough effect; inconclusive = small, poorly fitted or top-dose-only effect, or another doubt; inactive = no such curve, though single readings can be large; an effect the other way counts as inactive or inconclusive.

Legend:
[1] = qHTS of pediatric cancer cell lines to identify multiple opportunities for drug repurposing: Confirmatory screen for BT-37 cells (AID 1347117);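 note: viability measured after 48 h of compound exposure; nearly all actives have a fitted effect of over 55% in size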
How it was run: (§1)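 Cells (500-1,000/well) in growth media were settled 5 h at 37 degrees C, then given compounds for 48 h. Viability was read as CellTiter-Glo luminescence. Primary runs used MIPE at 11 points (0.78 nM-46 µM) and NPC at 8 points (0.59 nM-46 µM); follow-ups used 11 points.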

[2] = qHTS of pediatric cancer cell lines to identify multiple opportunities for drug repurposing: Confirmatory screen for MG 63 (6-TG R) cells (AID 1347119); note: nearly all actives have a fitted effect of over 55% in size
How it was run: as §1

[3] = qHTS of pediatric cancer cell lines to identify multiple opportunities for drug repurposing: Confirmatory screen for control Hh wild type fibroblast cells (AID 1347121); note: nearly all actives have a fitted effect of over 70% in size
How it was run: as §1

[4] = qHTS of pediatric cancer cell lines to identify multiple opportunities for drug repurposing: Confirmatory screen for RD cells (AID 1347124);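 note: cells exposed to compound for 48 h before viability readout; nearly all actives have a fitted effect of over 65% in size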
How it was run: as §1

[5] = qHTS of pediatric cancer cell lines to identify multiple opportunities for drug repurposing: Confirmatory screen for Rh18 cells (AID 1347125); note: nearly all actives have a fitted effect of over 55% in size
How it was run: as §1

[6] = qHTS of pediatric cancer cell lines to identify multiple opportunities for drug repurposing: Confirmatory screen for OHS-50 cells (AID 1347128);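 note: compound exposure lasted 48 h at 37 degrees C; nearly all actives have a fitted effect of over 55% in size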
How it was run: as §1

[7] = qHTS of pediatric cancer cell lines to identify multiple opportunities for drug repurposing: Confirmatory screen for SK-N-SH cells (AID 1347129);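 note: cells exposed to compound for 48 h before viability read; nearly all actives have a fitted effect of over 60% in size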
How it was run: as §1

[8] = qHTS of pediatric cancer cell lines to identify multiple opportunities for drug repurposing: Confirmatory screen for Rh30 cells (AID 1347126); note: nearly all actives have a fitted effect of over 55% in size
How it was run: as §1

Furin (Homo sapiens) = Furin (Homo sapiens) (UniProt P09958); experiment: Furin counterscreen qHTS for Zika virus inhibitors (AID 1347149); note: nearly all actives have a fitted effect of over 70% in size
How it was run: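 Fluorogenic cleavage of BOC-RVRR-AMC (2 microM final, Km ~15 µM) was monitored (ex 340, em 450 nm) at 37C after 15 min RT preincubation of 5 nM furin with compounds in HEPES pH 7.0 buffer with CaCl2 and Triton X-100. Percent inhibition was fitted to a 4-parameter Hill curve.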

[9] = target: N-terminal Xaa-Pro-Lys N-methyltransferase 1 (Homo sapiens) (UniProt Q9BV86); experiment: qHTS Assay for Inhibitors of N-terminal methyltransferase 1 (NTMT1): LOPAC validation of the NTMT1 SAHH-coupled ThioGlo3 Assay (AID 1347143); note: nearly all actives have a fitted effect of over 70% in size
How it was run: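 Fluorescence read-out (excitation 340nm, emission 450nm) of SAH-derived thiol, measured via SAHH coupling and ThioGlo3, taken immediately and after a 30 min room-temperature reaction, then normalized to the background read. Enzyme: NTMT1 at 125nM; cofactor SAM 100uM in the added reagent.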

Measured: Potency
Potency is the fitted concentration of half-maximal effect.

Sequence of N-terminal Xaa-Pro-Lys N-methyltransferase 1 (Homo sapiens) (Q9BV86 whole entry, looked up): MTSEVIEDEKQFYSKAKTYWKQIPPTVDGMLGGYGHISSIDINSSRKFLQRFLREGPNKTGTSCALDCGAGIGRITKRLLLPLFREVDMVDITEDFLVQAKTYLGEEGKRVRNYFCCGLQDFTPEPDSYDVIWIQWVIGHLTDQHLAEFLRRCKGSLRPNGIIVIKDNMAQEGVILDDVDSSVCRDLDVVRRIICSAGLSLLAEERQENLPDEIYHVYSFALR
Sequence of Furin (Homo sapiens) (P09958 whole entry, looked up): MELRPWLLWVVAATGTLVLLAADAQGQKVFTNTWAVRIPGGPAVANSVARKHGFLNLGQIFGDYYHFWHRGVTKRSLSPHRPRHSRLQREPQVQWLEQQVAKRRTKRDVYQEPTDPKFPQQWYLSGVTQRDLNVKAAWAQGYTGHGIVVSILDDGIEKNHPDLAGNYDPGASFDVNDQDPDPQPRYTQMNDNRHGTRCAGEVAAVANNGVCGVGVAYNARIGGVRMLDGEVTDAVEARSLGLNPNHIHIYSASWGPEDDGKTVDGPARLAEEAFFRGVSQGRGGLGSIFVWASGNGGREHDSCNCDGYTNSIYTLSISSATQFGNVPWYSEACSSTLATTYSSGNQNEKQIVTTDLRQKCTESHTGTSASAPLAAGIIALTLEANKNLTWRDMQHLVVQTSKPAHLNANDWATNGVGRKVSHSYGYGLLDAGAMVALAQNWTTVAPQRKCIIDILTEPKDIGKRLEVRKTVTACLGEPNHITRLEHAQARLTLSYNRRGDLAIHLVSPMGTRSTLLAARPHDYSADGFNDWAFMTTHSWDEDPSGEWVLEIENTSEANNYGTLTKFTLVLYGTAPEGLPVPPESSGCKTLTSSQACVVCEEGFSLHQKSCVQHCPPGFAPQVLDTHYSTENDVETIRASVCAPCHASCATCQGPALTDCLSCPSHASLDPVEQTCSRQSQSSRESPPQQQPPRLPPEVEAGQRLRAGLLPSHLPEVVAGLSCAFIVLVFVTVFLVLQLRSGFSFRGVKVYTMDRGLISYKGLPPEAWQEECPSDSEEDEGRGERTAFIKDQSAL

NC(CO)(CO)CO
not listed: [8] | Furin (Homo sapiens) | [9]
inactive: all other assays above

CCOc1ccc2nc3cc(N)ccc3c(N)c2c1
active: [7] 14800 nM
inactive: [2] | [5] | [6]

CCCCC(CC)CN=C(N)NC(N)=NCCCCCCN=C(N)NC(N)=NCC(CC)CCCC (stereo not drawn)
active: [1] 8270 nM | [2] 2930 nM | [3] 2930 nM | [4] 1040 nM | [5] 13100 nM | [8] 1470 nM | [6] 13100 nM | [7] 11800 nM | Furin (Homo sapiens) 21500 nM

COCc1c(C(C)C)nc(C(C)C)c(/C=C/[C@@H](O)C[C@@H](O)CC(=O)O)c1-c1ccc(F)cc1
inactive: [3]
active: [1] 1650 nM | [2] 36.9 nM | [4] 928 nM | [5] 522 nM | [8] 414 nM | [6] 465 nM | [7] 418 nM

Oc1ccc(O)cc1
active: [9] 31600 nM
not listed: [5] | Furin (Homo sapiens)
inactive: all other assays above

C[C@@H]1C[C@H]2[C@@H]3CCC4=CC(=O)C=C[C@]4(C)[C@@]3(F)[C@@H](O)C[C@]2(C)[C@H]1C(=O)CO
not listed: [2] | Furin (Homo sapiens) | [9]
inactive: all other assays above

OC[C@H]1O[C@@H](n2cnc3c(=S)nc[nH]c32)[C@H](O)[C@@H]1O
inactive: [2] | [3] | [4]
active: [1] 2930 nM | [6] 2330 nM

O=C(CCCN1CCC(O)(c2ccc(Br)cc2)CC1)c1ccc(F)cc1
inactive: [2] | [3] | [5]

CCC(C(=O)OCCN(CC)CC)c1ccccc1 (stereo not drawn)
not listed: [6] | Furin (Homo sapiens) | [9]
inactive: all other assays above

CC1(C)O[C@@H]2C[C@H]3[C@@H]4C[C@H](F)C5=CC(=O)CC[C@]5(C)[C@H]4[C@@H](O)C[C@]3(C)[C@]2(C(=O)CO)O1
not listed: [8] | Furin (Homo sapiens) | [9]
inactive: all other assays above

C[C@]12CCC(=O)C=C1CC[C@H]1[C@@H]3CC[C@](O)(C(=O)CO)[C@@]3(C)C[C@H](O)[C@@]12F
not listed: [8] | Furin (Homo sapiens) | [9]
inactive: all other assays above

C[n+]1c2cc(N)ccc2cc2ccc(N)cc21 (tested in a mixture with another compound)
active: [1] 827 nM | [2] 14700 nM | [3] 7370 nM | [4] 657 nM | [5] 5850 nM | [8] 6570 nM | [6] 9270 nM | [7] 8330 nM

C[C@]12C=CC(=O)C=C1[C@@H](F)C[C@@H]1[C@@H]2[C@@H](O)C[C@@]2(C)[C@H]1CC[C@]2(O)C(=O)CO
not listed: Furin (Homo sapiens) | [9]
inactive: all other assays above
